Records with an inconclusive call do not appear. The source made the active and inactive calls. Calls follow the shape of the dose curve; as a rule, active = well fitted cell-killing curve with a large enough effect in the repeat runs; inconclusive = weak or mixed curves, or effect the other way; inactive = no such curve, though single readings can be large or run the other way.

This assay in a line: qHTS assay to identify small molecule antagonists of the vitamin D receptor (VDR) signaling pathway - cell viability counter screen (AID 743225). Also: nearly all actives have a fitted effect of over 50% in size. The note with it: VDR-bla HEK293T viability, CellTiter-Glo luminescence, 16 h; series mostly up to 61 µM. The source says:
U.S. Tox21 Program National Center for Advancing Translational Sciences [NCATS] NIH Chemical Genomics Center [NCGC] U.S. Environmental Protection Agency [EPA] National Institutes of Environmental Health Sciences [NIEHS] National Toxicology Program [NTP] U.S. Food and Drug Administration [FDA] Tox21 Assay Overview: The vitamin D receptor (VDR), a member of nuclear hormone receptor superfamily, plays a critical role in calcium homeostasis and bone metabolism. It is also involved in cell differentiation and growth, and thrombogenicity. To identify the compounds that inhibit VDR signaling, the VDR-UAS-bla HEK 293T cell line (Invitrogen, Carlsbad, CA, USA) containing a beta-lactamase reporter gene under the control of an upstream activator sequence (UAS) was used to screen the Tox21 10K compound library. The cytotoxicity of the Tox21 compound library against the VDR-bla cell line was tested in parallel by measuring the cell viability using CellTiter-Glo assay (Promega, Madison, WI) in the same wells.
Tox21 Assay Protocol Summary: VDR-bla cells were dispensed at 2,000 cells/5 uL of assay medium per well into black wall/clear-bottom 1536-well plates using a Multidrop Combi (Thermo Fisher Scientific, Waltham, MA) dispenser. After the assay plates were incubated at a 37C and 5% CO2 for 4 h, 23 nL of compounds dissolved in DMSO, positive controls or DMSO only was transferred to the assay plate by a Pintool station (Kalypsys, San Diego, CA), followed by addition of 1 uL of 1-alpha, 25-Dihydroxy Vitamin D3 (3 nM, final concentration in the wells) using a Bioraptr Flying Reagent Dispenser (FRD) workstation (Beckman Coulter, Indianapolis, IN). The plates were incubated at 37C and 5% CO2 for 16 h, and then 1 uL of LiveBLAzerTM B/G FRET substrate was added using a Bioraptr FRD. The plates were incubated at room temperature for 2 h and fluorescence intensity was measured by an Envision plate reader (PerkinElmer, Shelton, CT). For cell viability readout that measures cytotoxicity, 3 ul/well of CellTiter-Glo reagent was added into the assay plates using a Bioraptr FRD. After 30 min incubation at room temperature, the luminescence intensity in the plates was measured using a ViewLux plate reader (PerkinElmer).
(Quantitative high-throughput screening tests each substance at several concentrations.)
Consider `COP(=S)(OC)Oc1c(Cl)cc(C)cc1Cl`, for which the compound was classed as inactive. Take `CCCCCCBr`: the compound was called inactive.

Turning to `CC1COC2(c3ccccc3Cl)c3cc(Cl)ccc3NC(=O)CN12` (stereo not given), the outcome was inactive.

In the case of `COC(=O)COc1ccc(Cl)cc1Cl`, the compound was classed as inactive.

Regarding `Nc1c(Br)cc([N+](=O)[O-])cc1[N+](=O)[O-]`, the call was inactive. The value for `ClC(Cl)(Cl)C(Cl)(Cl)Cl` was “inactive”; that for `COC(=O)c1c(C(F)F)nc(C(F)(F)F)c(C2=NCCS2)c1CC(C)C` was “inactive”; that for `O=NN1CCCCC1` was “inactive”.

Turning to `CCS(=O)(=O)CCSP(=O)(OC)OC`, the outcome was inactive. The result for `C#CCN1C(=O)COc2cc(F)c(N3C(=O)C4=C(CCCC4)C3=O)cc21` reads “inactive”; that for `O=C(O)C(Br)CBr` (stereo not given), “inactive”; that for `O=NN1CCN(N=O)CC1`, “inactive”.

Take `O=S(=O)(O)C(F)(F)C(F)(F)C(F)(F)C(F)(F)C(F)(F)C(F)(F)F`: the result was inactive. The value for `C[C@]12CC[C@H]3[C@@H](CC=C4C[C@@H](O)CC[C@@]43C)[C@@H]1CC[C@@H]2O` was “inactive”; that for `COCC(=O)N(c1c(C)cccc1C)N1CCOC1=O` was “inactive”. With `CCN(Cc1ccc(Cl)nc1)/C(=C/[N+](=O)[O-])NC`, the call was inactive. As to `CCS(=O)(=O)C(C)(C)S(=O)(=O)CC`, the compound was classed as inactive. The value for `CC(C)CC#N` was “inactive”; that for `O=C(NCO)NCO` was “inactive”. The result for `Cc1ncsc1CCCl` reads “inactive”. The result for `CCOP(=S)(OCC)Oc1ncn(-c2ccccc2)n1` reads “inactive”.

Consider `O=C1OC(c2ccc(O)c(S(=O)(=O)O)c2)(c2ccc(O)c(S(=O)(=O)O)c2)c2c(Br)c(Br)c(Br)c(Br)c21`, for which the compound was classed as inactive. On to `ClC(Br)Br`, for which the call was inactive. The value for `O=C1CN2CCOC2(c2ccccc2Cl)c2cc(Cl)ccc2N1` (stereo not given) was “inactive”. The result for `O=C1CN=C(c2ccccc2)c2cc([N+](=O)[O-])ccc2N1` reads “inactive”; that for `CCOc1nc(C(Cl)(Cl)Cl)ns1`, “inactive”. For `NC(=O)O`, the result was inactive. In the case of `Cc1ncc(CNC(=O)N(CCCl)N=O)c(N)n1`, the call was inactive. `Cc1cccc(C#N)c1`: the compound was called inactive.

On to `N#CC(O)c1ccccc1` (stereo not given), for which the compound was classed as inactive.

Take `CC(CCc1ccccc1)NC(C)C(O)c1ccc(O)cc1` (stereo not given): the compound was called inactive. Consider `CC(C)COP(=O)(OCC(C)C)OCC(C)C`, for which the result was inactive.

For the compound `Cc1nnc2n1-c1sc(CCC(=O)N3CCOCC3)cc1C(c1ccccc1Cl)=NC2`, the result was inactive.

`CCCSP(=S)(OCC)Oc1ccc(Cl)cc1Cl` (stereo not given): the outcome was inactive. The result for `C[C@]12CC[C@H]3[C@@H](CCC4=CC(=O)CC[C@@]43C)[C@@H]1CC[C@@H]2C(=O)O` reads “inactive”. For the compound `CCCCOC(=O)c1ccccc1N`, the result was inactive. The value for `CC(Cl)(Cl)[N+](=O)[O-]` was “inactive”. The value for `O=C(Nc1ccccc1)N(Cc1ccc(Cl)cc1)C1CCCC1` was “inactive”; that for `CC1=NNC(=O)N(/N=C/c2cccnc2)C1` was “inactive”.

For `CCOC(=O)/C=C(C)/C=C/C[C@@H](C)CCCC(C)C`, the call was inactive.

These data come from PubChem BioAssay (Tox21).
